For seven compounds, potency estimated from few doses results are on record in article PMC11062922 (Nature Chemical Biology, 2023).

Set-up in all cases: species or system human, MV4-11 + K-562 + COLO205 + SK-N-BE2 + OVCAR-8
The test system of assay [1] is AKT3. Particulars: read-out: apparent Kd; compound concentrations: 100 nM and 1000 nM (sheet 'Samples'), CATDS: 0.31242547502762402; n = 1.
The subject of assay [2] is COX5A. Particulars: read-out: apparent Kd; compound concentrations: 100 nM and 1000 nM (sheet 'Samples'), CATDS: 0.36000634537809301; n = 1.
The test system of assay [3] is MAPKAPK2. Particulars: read-out: apparent Kd; compound concentrations: 100 nM and 1000 nM (sheet 'Samples'), CATDS: 0.330960581513286; n = 1.
For assay [4], the system named is ATM. The settings on record: read-out: apparent Kd, n = 1.
Assay [5] has as its system GSK3A. The settings on record: read-out: apparent Kd; compound concentrations: 100 nM and 1000 nM (sheet 'Samples'), CATDS: 0.228409862678119; n = 1.
Assay [6] deals with MTHFD1. The settings on record: read-out: apparent Kd; compound concentrations: 100 nM and 1000 nM (sheet 'Samples'), CATDS: 0.40947747984703597; n = 1.
Assay [7] relates to CDC42BPG. Particulars: read-out: apparent Kd; compound concentrations: 100 nM and 1000 nM (sheet 'Samples'), CATDS: 0.370471808138506; n = 1.
Assay [8] concerns ATR. Particulars: read-out: apparent Kd; compound concentrations: 100 nM and 1000 nM (sheet 'Samples'), CATDS: 8.9801947735964505E-2; n = 1.
The subject of assay [9] is T1, DJA1.
T1 construct: gene DNAJA1
Particulars: read-out: apparent Kd; compound concentrations: 100 nM and 1000 nM (sheet 'Samples'), CATDS: 8.0242865429316204E-2; n = 1.

Assay [10] deals with MTOR. The settings on record: read-out: apparent Kd; compound concentrations: 100 nM and 1000 nM (sheet 'Samples'), CATDS: 0.10171258605148099; n = 1.
Assay [11] deals with NLK. The settings on record: read-out: apparent Kd; compound concentrations: 100 nM and 1000 nM (sheet 'Samples'), CATDS: 7.3825275535159302E-2; n = 1.
Assay [12] relates to PIK3C2A. The settings on record: read-out: apparent Kd; compound concentrations: 100 nM and 1000 nM (sheet 'Samples'), CATDS: 6.5272193721358701E-2; n = 1.
For assay [13], the system named is PIK3CA. Particulars: read-out: apparent Kd; compound concentrations: 100 nM and 1000 nM (sheet 'Samples'), CATDS: 0.22105458504596001; n = 1.
Assay [14] relates to PRKAG2. Particulars: read-out: apparent Kd; compound concentrations: 100 nM and 1000 nM (sheet 'Samples'), CATDS: 7.5904360676084706E-2; n = 1.
Assay [15] concerns PTK6. The settings on record: read-out: apparent Kd; compound concentrations: 100 nM and 1000 nM (sheet 'Samples'), CATDS: 7.5402432247591605E-2; n = 1.
Assay [16] concerns RAB14. Particulars: read-out: apparent Kd; compound concentrations: 100 nM and 1000 nM (sheet 'Samples'), CATDS: 6.8441155991484606E-2; n = 1.
The test system of assay [17] is STK16. The settings on record: read-out: apparent Kd; compound concentrations: 100 nM and 1000 nM (sheet 'Samples'), CATDS: 0.118413696953623; n = 1.
For assay [18], the system named is FLT4. The settings on record: read-out: apparent Kd; compound concentrations: 100 nM and 1000 nM (sheet 'Samples'), CATDS: 0.192292703568538; n = 1.
Assay [19] relates to RIPK2. The settings on record: read-out: apparent Kd; compound concentrations: 100 nM and 1000 nM (sheet 'Samples'), CATDS: 0.39426216370123801; n = 1.
The subject of assay [20] is STK10. Particulars: read-out: apparent Kd; compound concentrations: 100 nM and 1000 nM (sheet 'Samples'), CATDS: 0.17094041462039; n = 1.
Assay [21] deals with CLK4. Particulars: read-out: apparent Kd; compound concentrations: 100 nM and 1000 nM (sheet 'Samples'), CATDS: 0.213944296498185; n = 1.
Assay [22] relates to CSNK1A1. The settings on record: read-out: apparent Kd; compound concentrations: 100 nM and 1000 nM (sheet 'Samples'), CATDS: 0.24083982314133201; n = 1.
For assay [23], the system named is CSNK1D. Particulars: read-out: apparent Kd; compound concentrations: 100 nM and 1000 nM (sheet 'Samples'), CATDS: 0.19928215700528701; n = 1.
The subject of assay [24] is PIK3C3. Particulars: read-out: apparent Kd; compound concentrations:100 nM and 1000 nM (sheet 'Samples'); n = 1.

Structures are written as SMILES. Read-outs that look alike come from different tables or passages of the source.

Take `FC(F)(F)c1cccc(-c2nn3ncccc3c2-c2ccnc(Nc3ccc4c(c3)OCCO4)n2)c1` [GW827102X]: the potency estimated from few doses in [1] is 2070 nM; in assay [2] it was 1560 nM; in assay [3] it was 1830 nM.
Turning to `Cn1cc(C2=C(c3cn(C)c4cc(C(N)=O)ccc34)C(=O)NC2=O)c2ccccc21` [RO0319317-000], the potency estimated from few doses is 142 nM in assay [4] (compound concentrations: 100 nM and 1000 nM (sheet 'Samples'), CATDS: 0.45876429377403); 860 nM in assay [5]; 175 nM in assay [6].
Regarding `CC(C)c1ccc(-c2cc(-c3c[nH]nc3-c3ccccn3)ccn2)cc1` [GW682841X], the potency estimated from few doses is 216 nM in assay [4] (compound concentrations: 100 nM and 1000 nM (sheet 'Samples'), CATDS: 0.768793574743593); 1220 nM in assay [7].
For `Fc1ccc(-c2ncn(CCCN3CCOCC3)c2-c2ccccn2)cc1` [SB-211742], the potency estimated from few doses is 181 nM in [4] (compound concentrations: 100 nM and 1000 nM (sheet 'Samples'), CATDS: 0.213303269988698); 854 nM in [8]; 1130 nM in assay [9]; 648 nM in assay [10]; 1420 nM in assay [11]; 2110 nM in assay [12]. Further, the potency estimated from few doses in assay [13] is 172 nM; in assay [14] it was 1310 nM; in assay [15], 1330 nM; in assay [16], 1790 nM; in assay [17] it was 479 nM.
For `CCS(=O)(=O)c1ccc(OC)c(Nc2nccc(N(C)c3ccc4c(C)n[nH]c4c3)n2)c1.Cl` [GW654652C], the potency estimated from few doses in assay [4] (compound concentrations: 100 nM and 1000 nM (sheet 'Samples'), CATDS: 0.41438416433349501) is 228 nM; in assay [18], 1430 nM; in assay [19] it was 249 nM; in [20], 2280 nM.
For `Cc1nc2sc3c(N)ncnc3c2c(C)c1C` [RO4241984-000], the potency estimated from few doses was 322 nM in assay [4] (compound concentrations: 100 nM and 1000 nM (sheet 'Samples'), CATDS: 0.46387822436217502); 1410 nM in assay [21]; 1060 nM in assay [22]; 1710 nM in assay [23].
Take `Cc1cn2c(=O)cc(N3CCOCC3)nc2n1Cc1cccc(Cl)c1Cl` [GSK2334006A]: the potency estimated from few doses in assay [4] (compound concentrations:100 nM and 1000 nM (sheet 'Samples')) was 280 nM; in [24], 61.5 nM.
